Experimental data from the supplement of paper PMC4466140.

These binders were tested against CaNbp2 (assay: SPOT peptide array binding signal intensity (averaged, normalized) (arbitrary units (background-subtracted, floor 0; scale differs between SH3 domains)); higher = stronger binding of the SH3 domain to the peptide).
Procedure, shortened: (§1)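 Binding signal is given in arbitrary units that differ between domains and is the normalized, background-subtracted spot intensity averaged across replicates. Each GST-SH3 fusion from one of four yeast species was made in E. coli BL21(DE3), purified on glutathione Sepharose and incubated at 10 μg/ml overnight at 4°C on cellulose-bound synthetic 15-mer peptides in which cysteines were replaced by serines. Detection used anti-GST antibody, an HRP anti-mouse secondary and luminol, followed by imaging and Genespotter quantification.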

Binder	SPOT peptide array binding signal intensity
NIKVLLNPKLGKPVK	325

The binders below were run against CaRvs167 in the same assay as above.
Procedure, shortened: as §1

Binder	SPOT peptide array binding signal intensity
NIKVLLNPKLGKPVK	105

These binders were tested against CaRvs167-3 in the same assay as above.
Procedure, shortened: as §1

Binder	SPOT peptide array binding signal intensity
NIKVLLNPKLGKPVK	752

What follows are binders tested against CaSho1 in the same assay as above.
Procedure, shortened: as §1

Binder	SPOT peptide array binding signal intensity
NIKVLLNPKLGKPVK	700

These binders were tested against CaSla1-D1-D2 in the same assay as above.
Procedure, shortened: as §1

Binder	SPOT peptide array binding signal intensity
NIKVLLNPKLGKPVK	2

These binders were tested against CaSla1-D3 in the same assay as above.
Procedure, shortened: as §1

Binder	SPOT peptide array binding signal intensity
NIKVLLNPKLGKPVK	26

These binders were tested against ScAbp1 in the same assay as above.
Procedure, shortened: as §1

Binder	SPOT peptide array binding signal intensity
NIKVLLNPKLGKPVK	48

Each binder was assayed against ScBbc1 in the same assay as above.
Procedure, shortened: as §1

Binder	SPOT peptide array binding signal intensity
NIKVLLNPKLGKPVK	0.25

The binders below were run against ScBem1-D1 in the same assay as above.
Procedure, shortened: as §1

Binder	SPOT peptide array binding signal intensity
NIKVLLNPKLGKPVK	7

What follows are binders tested against ScBzz1-D1 in the same assay as above.
Procedure, shortened: as §1

Binder	SPOT peptide array binding signal intensity
NIKVLLNPKLGKPVK	32

Each binder was assayed against ScBzz1-D2 in the same assay as above.
Procedure, shortened: as §1

Binder	SPOT peptide array binding signal intensity
NIKVLLNPKLGKPVK	207

These binders were tested against ScCyk3 in the same assay as above.
Procedure, shortened: as §1

Binder	SPOT peptide array binding signal intensity
NIKVLLNPKLGKPVK	10.5

These binders were tested against ScFus1 in the same assay as above.
Procedure, shortened: as §1

Binder	SPOT peptide array binding signal intensity
NIKVLLNPKLGKPVK	527

Each binder was assayed against ScHof1 in the same assay as above.
Procedure, shortened: as §1

Binder	SPOT peptide array binding signal intensity
NIKVLLNPKLGKPVK	1.25

What follows are binders tested against ScHse1 in the same assay as above.
Procedure, shortened: as §1

Binder	SPOT peptide array binding signal intensity
NIKVLLNPKLGKPVK	1460

What follows are binders tested against ScLsb1 in the same assay as above.
Procedure, shortened: as §1

Binder	SPOT peptide array binding signal intensity
NIKVLLNPKLGKPVK	5.75

These binders were tested against ScLsb2 in the same assay as above.
Procedure, shortened: as §1

Binder	SPOT peptide array binding signal intensity
NIKVLLNPKLGKPVK	1

What follows are binders tested against ScLsb3 in the same assay as above.
Procedure, shortened: as §1

Binder	SPOT peptide array binding signal intensity
NIKVLLNPKLGKPVK	1.53e-05

These binders were tested against ScLsb4 in the same assay as above.
Procedure, shortened: as §1

Binder	SPOT peptide array binding signal intensity
NIKVLLNPKLGKPVK	3

These binders were tested against ScMyo3 in the same assay as above.
Procedure, shortened: as §1

Binder	SPOT peptide array binding signal intensity
NIKVLLNPKLGKPVK	1

The binders below were run against ScMyo5 in the same assay as above.
Procedure, shortened: as §1

Binder	SPOT peptide array binding signal intensity
NIKVLLNPKLGKPVK	1

The binders below were run against ScNbp2 in the same assay as above.
Procedure, shortened: as §1

Binder	SPOT peptide array binding signal intensity
NIKVLLNPKLGKPVK	29

These binders were tested against ScPex13 in the same assay as above.
Procedure, shortened: as §1

Binder	SPOT peptide array binding signal intensity
NIKVLLNPKLGKPVK	4.5

What follows are binders tested against ScRvs167 in the same assay as above.
Procedure, shortened: as §1

Binder	SPOT peptide array binding signal intensity
NIKVLLNPKLGKPVK	21.8

What follows are binders tested against ScSho1 in the same assay as above.
Procedure, shortened: as §1

Binder	SPOT peptide array binding signal intensity
NIKVLLNPKLGKPVK	696

What follows are binders tested against ScSla1-D1-D2 in the same assay as above.
Procedure, shortened: as §1

Binder	SPOT peptide array binding signal intensity
NIKVLLNPKLGKPVK	42

The binders below were run against ScSla1-D3 in the same assay as above.
Procedure, shortened: as §1

Binder	SPOT peptide array binding signal intensity
NIKVLLNPKLGKPVK	7.75

The binders below were run against SpAbp1-D1 in the same assay as above.
Procedure, shortened: as §1

Binder	SPOT peptide array binding signal intensity
NIKVLLNPKLGKPVK	30.5

The binders below were run against SpBbc1 in the same assay as above.
Procedure, shortened: as §1

Binder	SPOT peptide array binding signal intensity
NIKVLLNPKLGKPVK	11.2

What follows are binders tested against SpBzz1-D1 in the same assay as above.
Procedure, shortened: as §1

Binder	SPOT peptide array binding signal intensity
NIKVLLNPKLGKPVK	132

These binders were tested against SpBzz1-D2 in the same assay as above.
Procedure, shortened: as §1

Binder	SPOT peptide array binding signal intensity
NIKVLLNPKLGKPVK	≤ 0

What follows are binders tested against SpCyk3 in the same assay as above.
Procedure, shortened: as §1

Binder	SPOT peptide array binding signal intensity
NIKVLLNPKLGKPVK	≤ 0

What follows are binders tested against SpHof1 in the same assay as above.
Procedure, shortened: as §1

Binder	SPOT peptide array binding signal intensity
NIKVLLNPKLGKPVK	75.5

The binders below were run against SpHof1-2 in the same assay as above.
Procedure, shortened: as §1

Binder	SPOT peptide array binding signal intensity
NIKVLLNPKLGKPVK	13

Each binder was assayed against SpHof1-3 in the same assay as above.
Procedure, shortened: as §1

Binder	SPOT peptide array binding signal intensity
NIKVLLNPKLGKPVK	640

These binders were tested against SpHse1 in the same assay as above.
Procedure, shortened: as §1

Binder	SPOT peptide array binding signal intensity
NIKVLLNPKLGKPVK	558

These binders were tested against SpLsb1 in the same assay as above.
Procedure, shortened: as §1

Binder	SPOT peptide array binding signal intensity
NIKVLLNPKLGKPVK	1.75

These binders were tested against SpLsb4 in the same assay as above.
Procedure, shortened: as §1

Binder	SPOT peptide array binding signal intensity
NIKVLLNPKLGKPVK	26

Each binder was assayed against SpMyo1 in the same assay as above.
Procedure, shortened: as §1

Binder	SPOT peptide array binding signal intensity
NIKVLLNPKLGKPVK	≤ 0

The binders below were run against SpNbp2 in the same assay as above.
Procedure, shortened: as §1

Binder	SPOT peptide array binding signal intensity
NIKVLLNPKLGKPVK	95.5

Each binder was assayed against SpPex13 in the same assay as above.
Procedure, shortened: as §1

Binder	SPOT peptide array binding signal intensity
NIKVLLNPKLGKPVK	13

What follows are binders tested against SpRvs167 in the same assay as above.
Procedure, shortened: as §1

Binder	SPOT peptide array binding signal intensity
NIKVLLNPKLGKPVK	18.2

These binders were tested against SpSla1-D1-D2 in the same assay as above.
Procedure, shortened: as §1

Binder	SPOT peptide array binding signal intensity
NIKVLLNPKLGKPVK	≤ 0

These binders were tested against SpSla1-D3 in the same assay as above.
Procedure, shortened: as §1

Binder	SPOT peptide array binding signal intensity
NIKVLLNPKLGKPVK	4
